This is part of a sample that, as a whole, favours compounds with a hit. Of some 83,000 tested, about 20% had one in any assay.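 Method: cells in 96-well plates; compound added at one concentration; 48 h incubation; percent growth measured; values under 10 scored active.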 A number with no mark means an inactive call. Activity calls are given as the source filed them.
Assays:
Experiment in all cases: NCI-60 one-dose screen, 48 h (100 = growth as untreated, 0 = no growth, -100 = all killed)
Details in all cases: 10 µM unless noted
NCI-H23 lung = tested on: NCI-H23 lung
NCI-H226 lung = tested on: NCI-H226 lung
NCI-H322M lung = tested on: NCI-H322M lung
HOP-62 NSCLC = tested on: HOP-62 NSCLC
NCI-H460 lung = tested on: NCI-H460 lung
HOP-92 NSCLC = tested on: HOP-92 NSCLC
A549/ATCC NSCLC = tested on: A549/ATCC NSCLC
786-0 renal = tested on: 786-0 renal
COLO 205 colon = tested on: COLO 205 colon

Work on `COc1cc(C2CC(C3C(=O)N(C)C(=O)N(C)C3=O)=NN2C=O)cc(OC)c1OC` (stereo not drawn) yielded a growth (NCI-H23 lung) of 97.3%, a growth (NCI-H226 lung) of 95.8% and a growth (NCI-H322M lung) of 91.2%. The growth (HOP-62 NSCLC) was 73.5%, the growth (NCI-H460 lung) was 99.9% and the growth (HOP-92 NSCLC) was 105%. For the same compound, the growth (A549/ATCC NSCLC) was 75.1%, the growth (786-0 renal) was 108% and the growth (COLO 205 colon) was 98.7%.
Work on `COc1ccc(-c2cc(-c3nnc(SCC(=O)Nc4ccc(C(C)=O)cc4)n3-c3ccccc3)c3ccccc3n2)cc1OC` yielded a growth (NCI-H23 lung) of 96.2%, a growth (NCI-H226 lung) of 105% and a growth (NCI-H322M lung) of 102%. The growth (HOP-62 NSCLC) was 84%, the growth (NCI-H460 lung) was 103% and the growth (HOP-92 NSCLC) was 104%. The growth (A549/ATCC NSCLC) was 94.9%, the growth (786-0 renal) was 97.1% and the growth (COLO 205 colon) was 98.8%.
`COc1cc(/C=C/C(=O)c2c(C)n([O-])c3ccccc3[n+]2=O)cc(OC)c1OC` gave a growth (NCI-H23 lung) of 54.9%, a growth (NCI-H226 lung) of 86.5% and a growth (NCI-H322M lung) of 49%. For the same compound, the growth (HOP-62 NSCLC) was 105%, the growth (NCI-H460 lung) was 20.6% and the growth (HOP-92 NSCLC) was -0.517% (active). The growth (A549/ATCC NSCLC) was 51.4%, the growth (786-0 renal) was 65.9% and the growth (COLO 205 colon) was 55.9%.
Compound `COc1cccc(N2CCN(CC(=O)N3CCN(c4nnc(-c5ccc(Cl)cc5)c(-c5ccc(Cl)cc5)n4)CC3)CC2)c1` has a growth (NCI-H23 lung) of 82.9%, a growth (NCI-H226 lung) of 74.7% and a growth (NCI-H322M lung) of 71.9%. The growth (HOP-62 NSCLC) was 95.9%, the growth (NCI-H460 lung) was 70.8% and the growth (HOP-92 NSCLC) was 11.9%. For the same compound, the growth (A549/ATCC NSCLC) was -1.64% (active), the growth (786-0 renal) was 79.4% and the growth (COLO 205 colon) was 78.6%.
`COc1ccc2c(c1)sc1nc(-c3ccc(N(C)C)cc3)cn12` gave a growth (NCI-H23 lung) of 99.2%, a growth (NCI-H226 lung) of 139% and a growth (NCI-H322M lung) of 98.2%. For the same compound, the growth (HOP-62 NSCLC) was 105%, the growth (NCI-H460 lung) was 85% and the growth (HOP-92 NSCLC) was 34.3%. For the same compound, the growth (A549/ATCC NSCLC) was 96.6%, the growth (786-0 renal) was 89.7% and the growth (COLO 205 colon) was 93.7%.
For `O=[N+]([O-])c1ccc(N=Nc2c(Cl)cc(O)cc2Cl)cc1`, the growth (NCI-H23 lung) was -23.4% (active), the growth (NCI-H226 lung) was 10.3% and the growth (NCI-H322M lung) was -11.9% (active). The growth (HOP-62 NSCLC) was 4.04% (active), the growth (NCI-H460 lung) was -4.31% (active) and the growth (HOP-92 NSCLC) was 3.34% (active). For the same compound, the growth (A549/ATCC NSCLC) was 16.4%, the growth (786-0 renal) was -20.1% (active) and the growth (COLO 205 colon) was 35.2%.
`O=C1NCCc2c1noc2-c1ccccc1` was tested, and the growth (NCI-H23 lung) was 99.5%, the growth (NCI-H226 lung) was 104% and the growth (NCI-H322M lung) was 101%. For the same compound, the growth (HOP-62 NSCLC) was 94.9%, the growth (NCI-H460 lung) was 107% and the growth (HOP-92 NSCLC) was 104%. It also gave a growth (A549/ATCC NSCLC) of 79.7%, a growth (786-0 renal) of 96.5% and a growth (COLO 205 colon) of 103%.

From PubChem BioAssay (NCI)
